Source: the supplement of paper PMC11417369
The full ranking holds about 25,000 sequences; the median of “ln(normalized median fluorescence intensity)” is about 9.3, and the highest 2% start at about 10. The sample holds the highest values, similar sequences and a random draw of the others, so the mix is not that of the screen.

Each sequence was assayed on PF3D7_0420300 AP2 domain 1 (GST-tagged) (assay: gcPBM binding intensity (ln(normalized median fluorescence intensity)); higher = stronger DNA binding).
Procedure, shortened: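 The highest Masliner-normalised natural-log median intensity across replicate spots of either probe orientation is reported as binding intensity. GST-tagged P. falciparum DNA-binding domains expressed in E. coli were applied for 1 h to an Agilent 4 × 180k array of primer-extended double-stranded 36-bp intergenic genomic probes plus negative controls, and bound protein was detected with Alexa488 anti-GST antibody and scanned at 488 nm.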

| Sequence | gcPBM binding intensity (ln) |
| --- | --- |
| ATGGATTATACGTGCACACATATATACCAATAAATA [CACACA_site4524] | 9.43 |
| AACCACATACATATAACACACATATACAATATATAT [CACACA_site8607] | 9.65 |
| AAAAAAAAAAAAAAGACACACATATATATATATATA [CACACA_site633] | 9.15 |
| TAAAAATATATATGATTGCACTTAGGACAATATATA | 9.14 |
| CATATAAAAAATATGGTGCAGTTTTTTTTTTTTTTT | 9.1 |
| TATTTATTAAGACACACACACACACGCACAAAATAA [CACACA_site6254] | 10.2 |
| ATATTTCATCTAGCTACACACATATAATAAATTATT [CACACA_site4094] | 9.53 |
| ATAGTATACAGACACACACACACACCGATATATATA [CACACA_site8511] | 10.3 |
| GGCATGACTATCTGCACACATAAAAATAAGAAATAC [CACACA_site841] | 9.56 |
| AATATTTATTTTATATGTACATAATTTATTTTTAAT [XGTACX_site776] | 9.26 |
| TTTTTTTTTGTTTACACACACAAAATATTATATGTA [CACACA_site2470] | 9.66 |
| TTATTAACCTAAATTAGTACATATAATATAAAAAAT [XGTACX_site8661] | 9.18 |
| CACAGACACGGACACACACACACACCCAGACACATA [CACACA_site4357] | 10.2 |
| ATACATATATTAGGATGTACGTTTATTTTAGTTATT [XGTACX_site7169] | 9.47 |
| TACATACATACATACACACACACATATATATACATA [CACACA_site853] | 10.1 |
| ACCTATATAAATTATACACACAAATATAAATATATA [CACACA_site2843] | 9.66 |
| AAATAAATAATATGTAAACACACAAAAAATAAAAAT [CACACA_site8307] | 9.72 |
| TTTTTTTTTTATTTTGCACACTTCTAATTTAGTTCT [CACACA_site5828] | 9.45 |
| AAAATACATGGACACACACACACACCGATATATATA [CACACA_site5885] | 10.3 |
| TATATATAAAAATATACACACACAAATGTATATATA [CACACA_site7956] | 9.54 |
| CATACATACAAACACACACACATATATATATATATA [CACACA_site43] | 9.86 |
| TATATATATATATTATGTACTCATTTATTATCTTTT [XGTACX_site8051] | 9.36 |
| TATACAGACAGACACACACACATATATATATATATA [CACACA_site1734] | 9.82 |

| Sequence | gcPBM binding intensity (ln) |
| --- | --- |
| AAAAAATCAAAACACACACACACACTAGAAAAAAAA [CACACA_site4909] | 10.3 |
| TATATATATATATACACACACACACCCATATATATA [CACACA_site2538] | 10 |
| AATTAAAATAATAATACACACATCATAGAAAAAGAC [CACACA_site292] | 10.4 |
| TTTATTAATAGACACACACACACACGCAAAATAAAA [CACACA_site6255] | 10.2 |
| AAAAAACACGCGCACACACACACACGCGCCCACATA [CACACA_site7106] | 10.3 |
| AAAAAAAAAAAACACACACACACATTCAATATAAAA [CACACA_site40] | 10 |
| ATCAAAAGAAAACACACACACATACAGATATATATA [CACACA_site5974] | 10.2 |
| ATAAAAAGGAGACACACACACACACGCATATTTATA [CACACA_site6551] | 10.3 |
| TTTTGTTAAAAAGATGTATATTTTATAAATATTTAT [CACACA_negctrl_site101] | 8.92 |
| TATAATATATATGTAACACACAAAAGTTATATACTT [CACACA_site2868] | 9.37 |
| TTTTAACATAGAAGTACACACATATAATCAATCATA [CACACA_site5313] | 9.6 |
| AAAAAAAAAAAACACACACACACATACACATACATA [CACACA_site2858] | 10.2 |
| AAAAAAAAAAAACACACACACACAAATACATACACA [CACACA_site706] | 10.2 |
| AATATGTAGTAATCAAGTACTAATGTCTTAATTCGG [XGTACX_site308] | 9.27 |
| AATATATATAAATAAACACACACAAATATAATAAAA [CACACA_site9176] | 10.2 |
| ACAAAATATACAAAATGTACAAAATTTACAAAATAT [XGTACX_site6466] | 9.43 |
| TGTGGGAATAACCACACACACACACCCATATATATA [CACACA_site5876] | 10.1 |
| GTAGTCCAAAAAAAGCGTACACAGAAAAAAAAAAAA [XGTACX_site4273] | 9.14 |
| CACAGATAAATTAACACACACACACCGATATATATA [CACACA_site6049] | 10.2 |
| AACAATATATTGAATAGTACATATATATAAACATAT [XGTACX_site2811] | 9.46 |
| TTAATGGCAAAATAGGCACACACACCGATACATATA [CACACA_site8263] | 9.91 |
| ATGGGACATATATATACACACATATATATATATATA [CACACA_site1202] | 9.46 |
| GTGTCAAATTTTATAACACACAAAAGGTTATATAAG [CACACA_site7839] | 9.28 |

| Sequence | gcPBM binding intensity (ln) |
| --- | --- |
| TGATATTTTATTATTAAAATATATACATATATATAT [CACACA_negctrl_site1456] | 9.26 |
| AAATATAAAAAATATACACACATATATAATATATAT [CACACA_site2963] | 9.55 |
| CAAGCACACGGACACACACACACACGCGCACGCACA [CACACA_site6307] | 10.2 |
| ATTTATAAAACAGGCACACATATAATAAATTTTATA [CACACA_site2600] | 9.54 |
| TTTTTTATTTTAATGTATTATTTTTATGTAATATAT [GTGCAC_negctrl_site391] | 9.23 |
| AAAACACAATTTATTACACACATATATTATATATTA [CACACA_site1420] | 9.49 |
| TAATTTTTAATTGTAGCATGCAGTATTTTTAAATAT [TGCATGCA_site140] | 8.97 |
| TTTTATGTAATTATTTGTACATATGCCTCTTAAACT [XGTACX_site748] | 9.19 |
| GATAAAATAAAAGTGGGTACTTAAATATATATATAA [XGTACX_site8457] | 9.28 |
| TTTATTAAACTTGACACACACACACCCACATATATA [CACACA_site760] | 10.2 |
| AGAAAGATGCAAGAAACATGCAAAAAAAAAATTTCT [TGCATGCA_site725] | 9.15 |
| AGCTCTTGTCATTTTGCACACACACCCGTATAGGTT [CACACA_site3056] | 10 |
| TTTTTTTTTACTTGTTGTACTTTTTCAAGGTATTGT [XGTACX_site7778] | 9.42 |
| CTTTTTTTAATGATAACACACATGTTGTGCATAGAC [CACACA_site3270] | 9.32 |
| CTAAACAAAAAATAATGTACACATACATAAAAAATA [XGTACX_site1808] | 9.35 |
| ATCTTATATGATCACACACACACGCACAAAACAGAA [CACACA_site4913] | 10.1 |
| ATTCATATGAAACACACACACACACCCATAAAAAAA [CACACA_site3246] | 10.1 |
| TTTTTTATTTTTTACATATTTAGCTCATATTTATAT [GTGCAC_negctrl_site491] | 9.44 |
| TTTAAAAGATAAAACACACATACTAATAAAAAACAA [CACACA_site2556] | 9.71 |
| ATAAAAAAAGGACACACACACATATATTTATTTATA [CACACA_site7438] | 10.1 |
| CATAAAAATTGAAGCACACACACAAAAGAAATACAA [CACACA_site1112] | 10.2 |
| TATAAACATTATAAATGTACAAATATATATATATAT [XGTACX_site3218] | 9.28 |
| TAAAGGCAAACAAACACACACACATATATACATATA [CACACA_site2123] | 10.2 |

| Sequence | gcPBM binding intensity (ln) |
| --- | --- |
| CATATACACGAACACACACACATATAAATAAATATA [CACACA_site6379] | 10.1 |
| TATTACTTGATATATACACACATATAACATAAATGC [CACACA_site7783] | 9.45 |
| AAAAAAAAAAAAAACATACACACAAATATATACATA [CACACA_site4010] | 9.67 |
| TACAATATTTTGAGACGTACATATATACATTTACAT [XGTACX_site5880] | 9.24 |
| ATGTACCTATTTCATACACACACACCCACAAACAAA [CACACA_site8232] | 10 |
| TATAGTTCTTCTATTTGTACATATATTATTATTTAA [XGTACX_site895] | 9.26 |
| AAGTGTCAAAGTTACACACACAAACTTGTCATTTTT [CACACA_site837] | 9.75 |
| CATACATACAAACACACACACATATATATACATACA [CACACA_site852] | 10.2 |
| AACATTATAAGACACACACACACATATATATATATA [CACACA_site8259] | 10.1 |
| TTAAATATAAAAAGTAGTACATTTATATTTACCATA [XGTACX_site2962] | 8.96 |
| TATCTTATGTCTGAAAGTACAAATTTTTTTCTACTT [XGTACX_site2208] | 9.09 |
| AAATAATTCATATGTTGTACAGTAATTAAATTTTCT [XGTACX_site6343] | 9.08 |
| AATATACATAACAAGGTGCAAAAAATATTGTTCATA [GTGCAC_site9499] | 9.5 |
| CCTTTATAATTGGAAACACACATATAAAGTATATAT [CACACA_site3900] | 9.2 |
| CAATCATTTTATTGTTGTACAGTAATTATGAATTCA [XGTACX_site7508] | 9.03 |
| TTCATAAGAAGGAACTGTACATATTTTTCATTTTTT [XGTACX_site6770] | 9.15 |
| TTATATTAATTTTGTTGTACTATTTGTGCATTAAAT [XGTACX_site4790] | 9.21 |
| GAACGAAACTTTCTTACACACATTGAAATTTTTTTC [CACACA_site1779] | 9.62 |
| TTAATCCACAGACACACACACACAAAATAAAATACA [CACACA_site244] | 10.2 |
| AACATACACATATACACACACACATATATACCTATA [CACACA_site6643] | 10.4 |
